Hits are enriched below; roughly 12% of the tested compounds scored in any of these assays.
PLK1 PBD inh: qHTS for Inhibitors of PLK1-PDB (polo-like kinase 1 - polo-box domain): Primary Screen. Serine/threonine-protein kinase PLK1 (Homo sapiens), P53350. Plk1 PBD binding of FITC phosphopeptide, fluorescence polarization. Potency, µM, without a hit: max response, negative = inhibition, most hits filed as inhibitors. actives 2.8% (n = 360,000); also: potency is read from the fitted curve at half-maximal effect; series mostly up to about 57 µM; % is scaled to controls: 0 for no effect and ±100 for the full control effect; nearly all actives have a fitted effect of over 65% in size
HP1b binding inh: HTS for Inhibitors of HP1-beta Chromodomain Interactions with Methylated Histone Tails; AID 540317, 2011; AlphaScreen HP1-beta / biotin-H3K9me3 peptide binding; Potency, µM (top dose mostly 114 µM), for the others: top-dose activity change, negative = inhibition, usual class: inhibitors; actives 0.56% (n = 390,000); also: potency is read from the fitted curve at half-maximal effect; nearly all actives have a fitted effect of over 70% in size
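Compound inhibition of the preformed complex between 50 nM HP1-beta and 50 nM biotinylated H3K9me3 peptide was read by AlphaScreen. Buffer was PBS pH 7.4 with 0.01% Tween-20. Incubations ran 30 min at room temperature, with 10 ug/mL donor/acceptor beads.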
PI5P4Ka inh: qHTS for Inhibitors of phosphatidylinositol 5-phosphate 4-kinase (PI5P4K); Phosphatidylinositol 5-phosphate 4-kinase type-2 alpha (Homo sapiens), P48426; PI5P4Kalpha enzyme, ADP-Glo luminescence, 60 min; active compounds read low; max response, %; actives 1.2% (n = 330,000); active = max response of -50% or lower; inconclusive = between -30% and -50%; inactive = -30% or higher; also: value at the top dose of about 77 µM; % is scaled to controls: 0 for no effect and ±100 for the full control effect
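qHTS, 1536-well: enzyme/substrate mix, compound by pin tool, 5 microM ATP final; RT 60 min; ADP-Glo reagents 1 (45 min) then 2 (30 min); luminescence.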
G9a block: qHTS Assay for Inhibitors of Histone Lysine Methyltransferase G9a | Histone-lysine N-methyltransferase EHMT2 (Homo sapiens), Q96KQ7 | G9a H3K9 monomethylation, AlphaScreen, 2 h | Potency, µM (doses to about 102 µM), without a hit: at the top dose activity, negative = inhibition, hits mostly inhibitors | actives 8.8% (n = 350,000); also: potency is read from the fitted curve at half-maximal effect; % is scaled to controls: 0 for no effect and ±100 for the full control effect; nearly all actives have a fitted effect of over 75% in size
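G9a (20 nM) was preincubated 15 min with compound, then reacted 2 h at room temperature with 500 nM biotin-H3K9 peptide and 20 µM SAM. Monomethyl-H3K9 detected by AlphaScreen using anti-H3K9me1 antibody.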
BAZ2B inh: qHTS Assay for Inhibitors of BAZ2B; Bromodomain adjacent to zinc finger domain protein 2B (Homo sapiens), Q9UIF8; AlphaScreen BAZ2B-H3K14Ac peptide displacement; Potency, µM (series often up to 114 µM), for the others: at the highest dose activity change, negative = inhibition, actives largely listed as inhibitors; actives 4.4% (n = 360,000); also: potency is read from the fitted curve at half-maximal effect; % is scaled to controls: 0 for no effect and ±100 for the full control effect; nearly all actives have a fitted effect of over 60% in size
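AlphaScreen displacement: compounds (up to 110uM) incubated 30 min at room temperature with a preformed 50 nM BAZ2B/50 nM biotinylated H3K14Ac peptide complex in PBS pH 7.4 with Tween-20. Donor and acceptor beads at 10 ug/mL final added, 20 min light-protected before reading.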
JMJD2A Tudor inh: qHTS Assay for Inhibitors of JMJD2A-Tudor Domain; Potency, µM (series often up to 114 µM), for inactives: top-dose activity change, negative = inhibition, hits mostly inhibitors; AlphaScreen JMJD2A-Tudor / H3K4me3 peptide binding; actives 4.4% (n = 390,000); AID 504339, 2011; Lysine-specific demethylase 4A (Homo sapiens), O75164; also: potency is read from the fitted curve at half-maximal effect; % is scaled to controls: 0 for no effect and ±100 for the full control effect; nearly all actives have a fitted effect of over 50% in size
Target sequence (O75164 whole entry, looked up, the tested form may be a part): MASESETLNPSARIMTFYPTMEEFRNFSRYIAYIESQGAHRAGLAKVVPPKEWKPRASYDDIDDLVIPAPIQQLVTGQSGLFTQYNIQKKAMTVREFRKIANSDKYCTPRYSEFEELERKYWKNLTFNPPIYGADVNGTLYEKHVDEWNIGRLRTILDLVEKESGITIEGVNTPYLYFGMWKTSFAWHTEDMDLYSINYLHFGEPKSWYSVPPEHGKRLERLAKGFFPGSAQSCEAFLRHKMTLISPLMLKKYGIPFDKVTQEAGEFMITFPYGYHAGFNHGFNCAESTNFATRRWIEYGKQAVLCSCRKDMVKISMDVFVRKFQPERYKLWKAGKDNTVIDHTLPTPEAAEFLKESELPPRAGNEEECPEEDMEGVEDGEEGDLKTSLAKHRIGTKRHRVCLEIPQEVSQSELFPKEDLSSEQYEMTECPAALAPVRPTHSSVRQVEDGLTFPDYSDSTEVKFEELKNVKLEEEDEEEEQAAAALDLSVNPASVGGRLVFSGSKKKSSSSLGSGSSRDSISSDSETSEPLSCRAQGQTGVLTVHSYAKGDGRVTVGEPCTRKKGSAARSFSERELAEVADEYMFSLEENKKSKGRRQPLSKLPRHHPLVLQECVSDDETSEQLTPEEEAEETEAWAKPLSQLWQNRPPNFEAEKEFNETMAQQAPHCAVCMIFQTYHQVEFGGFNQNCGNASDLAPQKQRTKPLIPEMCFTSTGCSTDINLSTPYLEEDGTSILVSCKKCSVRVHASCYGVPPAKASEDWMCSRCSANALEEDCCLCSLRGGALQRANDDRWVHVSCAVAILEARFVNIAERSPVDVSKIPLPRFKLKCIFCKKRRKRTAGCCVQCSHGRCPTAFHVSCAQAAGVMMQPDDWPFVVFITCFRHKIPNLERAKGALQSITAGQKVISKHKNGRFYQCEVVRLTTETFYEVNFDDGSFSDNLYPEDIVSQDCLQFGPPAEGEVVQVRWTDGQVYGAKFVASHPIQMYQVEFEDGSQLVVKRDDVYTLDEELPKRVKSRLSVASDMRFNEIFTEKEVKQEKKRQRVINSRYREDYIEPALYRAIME
Numbers without * were called inactive; u = inconclusive; x = no result given; [ ] = another dose, or the depositor's remark. Unless noted, calls follow the shape of the dose curve; as a rule, active = well fitted curve in the direction sought with a large enough effect; inconclusive = small, poorly fitted or top-dose-only effect, or another doubt; inactive = no such curve, though single readings can be large; an effect the other way counts as inactive or inconclusive.

SMILES | PLK1 PBD inh | HP1b binding inh | PI5P4Ka inh | G9a block | BAZ2B inh | JMJD2A Tudor inh
Nn1c(=S)[nH]nc(Cc2ccc(O)cc2)c1=O | -7% | 4% | 0 | u | u | -5%
Cc1oc(-c2ccccc2)cc1C(=O)Nc1cccc(/C=C\C(=O)O)c1 | -23% | 12% | 0 | 45µM* | -35% | -22%
CC(C)C(=O)Nc1sc2c(c1-c1nc3ccccc3[nH]1)CCCC2 | -15% | 41% | -8 | 14µM* | 4% | -23%
COc1ccc(Cl)cc1NC(=O)CSc1ccc2nnc(CCNS(=O)(=O)c3ccccc3)n2n1 | x | 43% | x | 4%[59 µM] | -2% | -4%
CS(=O)(=O)N(CCc1ccccc1)CC(=O)N1CCN(Cc2ccc3c(c2)OCO3)CC1 | 1% | 5% | x | u | -10% | -15%
S=C(NCc1ccccn1)Nc1ccccc1 | 5% | 34% | 6 | 19%[59 µM] | 79µM* | -2%
CC(C)(C)OC(=O)N[C@@H](Cc1ccccc1)c1nnc(S(=O)(=O)Cc2ccccc2)o1 | x | x | x | 11µM* | -28% | x
C(=N\NC1=Nc2cccc3cccc1c23)/c1ccccc1 | u | -11% | 24 | -5%[59 µM] | u | -29%
O=C(NC(c1ccc(Cl)cc1)c1cnccn1)C1CCN(CCCc2ccccc2)CC1 (centres undefined) | -13% | x | 1 | x | x | x
COc1ccc(NC(=O)CCn2c(=O)c3cccn3c3cccnc32)c(OC)c1 | x | 37% | x | 8%[59 µM] | u | 2%
COCCN1C[C@@H](CO)O[C@@H](n2cnc3c(NC(C)C)ncnc32)C1 | 3% | x | -4 | x | x | x
Cc1ccc(-n2c(=O)cc(N3CCN(c4ccccc4Cl)CC3)[nH]c2=O)cc1 | x | 6%[57 µM] | x | 2%[59 µM] | 2% | -11%
Cc1ccc(Cl)cc1N1CCN(C(=S)NCc2ccco2)CC1 | -10% | -9% | 7 | u | u | -19%
Cc1cccc(CN2CCN([C@H]3CS(=O)(=O)N[C@@H]3COCc3ccccc3)CC2)c1 | -3% | x | -1 | x | x | x
CNC(=S)N/N=C(\C)c1ccc2c(c1)OCCO2 | -3% | -1% | -76* | -12%[59 µM] | u | -6%
Cc1ccc(S(=O)(=O)N(CC(=O)NCCSc2ccccn2)c2cc(C)cc(C)c2)cc1 | -11% | 37% | 6 | -1% | -32% | -21%
O=C(CN1CCN(Cc2ccccc2Cl)CC1)N/N=C/c1ccccn1 | -13% | 27% | 1 | 50µM* | 2% | -11%
CCN(c1ccccc1)S(=O)(=O)c1ccc(NC(=O)c2nc(SC(C)C)ncc2Cl)cc1 | x | 10% | x | -31%[59 µM] | -17% | -29%
CN1C(=O)C2C(c3ccc(N(C)C)cc3)NN(Cc3ccccc3)C2C1=O (centres undefined) | -3% | u | -2 | u | 40µM* | u
O=C(Nc1cccnc1)c1ccccc1O | -4% | 37% | 7 | 6%[59 µM] | -30% | -8%
CCOC(=O)c1c(-c2ccccc2)oc2cc(CN(C)C)c(O)c(CN(C)C)c12 | -8% | -18% | x | x | x | 50µM*
Cc1c2c(nc3ccccc13)OCC2 | -11% | 8% | 1 | 79µM* | 24% | -17%
O=C(COC(=O)C1CCN(c2ccc(C(F)(F)F)cn2)CC1)NCc1cccc(Cl)c1 | -4% | 62% | 14 | u | 0% | -7%
CC(=O)OC[C@@H]1CN(Cc2cccc(C(F)(F)F)c2)C[C@H](n2cnc3c(NCc4ccco4)ncnc32)O1 | 7% | x | 1 | x | x | x
O=C(O)c1cccc(-n2cccc2/C=C2\NC(=O)N(Cc3ccc(F)cc3)C2=O)c1 | u | 79µM* | u | 22µM* | 50µM* | 56µM*
SMILES | PLK1 PBD inh | HP1b binding inh | PI5P4Ka inh | G9a block | BAZ2B inh | JMJD2A Tudor inh
COc1ccccc1NC(=O)C1=C(C)Nc2ncnn2C1c1ccc[nH]1 (centres undefined) | x | 17%[57 µM] | x | -44%[59 µM] | u | 56µM*
c1cc2c(cc1-c1csc(NNC3=NCCCCC3)n1)OCCO2 | 19µM* | u | -14 | 6.3µM* | 35µM* | -26%[11.4 µM]
Cn1c(N)c(C(=O)COC(=O)c2cc(-c3ccco3)nc3ccccc23)c(=O)n(Cc2ccccc2)c1=O | x | x | x | 7.9µM* | u | x
Cc1ccc(C)c(N2CCN(C(=O)CCCOc3cc(=O)n(C)c4ccccc34)CC2)c1 | 1% | 8% | x | x | u | -34%
COc1ccc(/C=N/n2cnn(Cc3ccccc3Cl)c2=S)cc1 | 27µM* | u | 0 | 28µM* | -34% | -4%
COc1ccccc1NC(=O)CCN1CCN(C)CC1 | -1% | 32% | -9 | 50µM* | 10% | -1%
COc1ccc2cc(C(c3nnnn3CC3CCCO3)N3CCOCC3)c(=O)[nH]c2c1 (centres undefined) | 1% | 18% | x | 17% | -1% | -12%
COc1ccc2c(c1)-c1nc(NC(=O)c3cccc(Br)c3)sc1CC2 | x | 43% | x | u | -10% | -30%
CCC1Sc2ccc(S(=O)(=O)CCC(=O)N3CCc4ccccc43)cc2NC1=O (centres undefined) | -19% | 4% | 2 | x | -13% | -15%
CC1CCCC(C)N1/N=C/c1cc(Br)c(O)c(Br)c1 (centres undefined) | x | x | x | 5.6µM* | -23% | x
C[C@@H](OC(=O)c1[nH]cnc1C(=O)NCc1ccc(CNC(=O)OC(C)(C)C)cc1)c1ccccc1 | 1% | 25% | 10 | x | x | u
N#Cc1sc2nc(C3CC3)cc(-c3ccccc3)c2c1N | 4% | 263% | -1 | 185% | 145% | 115%
O=C(CN1CCCc2ccccc21)Nc1cc(S(=O)(=O)N2CCCC2)ccc1Cl | -6% | 33% | -1 | 25µM* | -31% | -23%
CC1CCCC(NC(=O)CN2CCN(S(=O)(=O)c3cccs3)CC2)C1C (centres undefined) | 2% | 40% | 1 | 5%[2.33 µM] | 11% | -9%
COc1ccc(OC)c2c(=O)cc(C(=O)O)[nH]c12 | 1% | -2% | -12 | 25µM* | u | 79µM*

Screening data: PubChem BioAssay, National Center for Advancing Translational Sciences (NCATS)
